This is a sample that favours compounds with a hit; in the whole collection about 21% have one here.
Shiga toxin inh – inhibitors of Shiga toxin in Vero cells; Vero cells, Shiga toxin protein synthesis inhibition reporter; AID 2315; 9.2% of 290,000 active; inhibition, % at 38.7 µM; in the data active = inhibition mostly above about 28%, no sharp cut-off; inactive = mostly below about 43%; note: 0% is about no effect
CHX counter – counter-screen hit for Shiga toxin inhibitors, cycloheximide | cell reporter, cycloheximide protein synthesis inhibition counterscreen | max response, % | 12% of 300,000 active; in the data active = max response mostly above about 13%, no sharp cut-off; inactive = mostly below about 14%; note: read at 38.3 µM for the half of the compounds with a filed dose; 0% is about no effect
Pf growth 96h – P. falciparum growth inhibition at 96 hour, primary screen for plastid delayed-death inhibitors. AID 504834. 6.9% of 320,000 active. Potency, µM (series often up to 28.7 µM), for the others: at the highest dose activity change, negative = inhibition, hits mostly inhibitors. P. falciparum luciferase reporter growth, 96 h; note: potency is the fitted concentration of half-maximal effect; % is set by controls: 0 for no effect and ±100 for the full control effect
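Two parasite generations (96 h, 37 C, 5% CO2) of compound exposure in infected erythrocytes (0.05% parasitemia, 2% hematocrit). Luciferase-reporter P. falciparum; decreased luminescence indicates inhibited growth, aimed at apicoplast-acting delayed death.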
NS1 inh – influenza NS1 inhibition; 0.4% of 270,000 active; Potency, µM (series often up to 46.1 µM), inactives show at the top dose activity, positive = more growth; AID 2326; calls by dose curve; note: potency is the fitted concentration of half-maximal effect; actives are rising curves; nearly all actives have a fitted effect of over 50% in size
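A cell-based growth assay was used: compounds that relieve NS1-induced slow growth of budding yeast raise OD600. Assay medium was yeast nitrogen base with ammonium sulphate and -URA supplement, pH 6.0, with 2% galactose.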
Giardia FBPA inh – Giardia lamblia aldolase inhibition | purified Giardia FBPA | Potency, µM (highest dose often 59.6 µM), for inactives: at the highest dose activity, negative = inhibition, usual class: inhibitors | 0.71% of 290,000 active; note: potency is the fitted concentration of half-maximal effect; % is set by controls: 0 for no effect and ±100 for the full control effect; nearly all actives have a fitted effect of over 55% in size
Target sequence (A8B2U2 whole entry, looked up): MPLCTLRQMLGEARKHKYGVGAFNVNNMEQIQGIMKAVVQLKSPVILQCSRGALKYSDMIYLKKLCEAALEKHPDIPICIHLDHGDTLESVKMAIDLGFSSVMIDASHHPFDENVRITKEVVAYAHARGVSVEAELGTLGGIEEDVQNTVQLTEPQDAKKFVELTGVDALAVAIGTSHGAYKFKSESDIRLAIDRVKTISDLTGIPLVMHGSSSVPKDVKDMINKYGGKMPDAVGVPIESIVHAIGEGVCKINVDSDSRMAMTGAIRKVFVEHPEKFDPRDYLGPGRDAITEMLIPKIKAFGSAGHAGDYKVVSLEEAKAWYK
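Giardia FBPA (40 nM reagent) was preincubated 10 min at RT with compound (up to 57.5 uM final), then substrate plus GAPDH/TPI/NAD/arsenate coupling system with diaphorase/resazurin was added; resorufin fluorescence (525/598 nm) was read after 20 min.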
Pf growth 48h – inhibits P. falciparum growth in the first generation, 48 h | AID 504832 | 5.9% of 310,000 active | Potency, µM (series often up to 28.7 µM), for inactives: at the highest dose activity change, negative = inhibition, hits mostly inhibitors | P. falciparum luciferase growth in erythrocytes, 48 h; note: potency is the fitted concentration of half-maximal effect; % is set by controls: 0 for no effect and ±100 for the full control effect
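Here the parasites carry a stable luciferase gene and grow inside erythrocytes in Albumax-based RPMI medium with compound for one erythrocytic cycle. Activity is scored as loss of luminescent signal.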
* marks the source's active call; other numbers are inactive results; i = inactive; ? = inconclusive; / = no result given; [ ] = remark or other dose. Unless noted, calls come from the whole dose curve; as a rule, active = well fitted curve in the direction sought with a large enough effect; inconclusive = small, poorly fitted or top-dose-only effect, or another doubt; inactive = no such curve, though single readings can be large; an effect the other way counts as inactive or inconclusive.

SMILES | Shiga toxin inh | CHX counter | Pf growth 96h | NS1 inh | Giardia FBPA inh | Pf growth 48h
O=C(c1csnn1)N1CCC2(CC1)CCN(c1ncccn1)CC2 | / | / | / | / | 1% | /
NNC(=O)c1cc(O)c(O)c(O)c1 | 13 | -3 | 29% | 8% | ? | ?
CNC(=S)N/N=C/c1cc(C)n(-c2ccc(Cl)c(Cl)c2)c1C | 52 | 22* | 9.3µM* | -7% | 4% | 15µM*
CCCCNC(=O)C(c1ccc(OCC(=O)OC)c(C(=O)OC)c1)N(CCOC)C(=O)CCCCCN1C(=O)NC(c2ccc(-c3ccccc3)cc2)C(C(=O)OCc2ccccc2)=C1C (stereo not given) | -6 | -5 | 1.7µM* | 8% | 2% | 1.2µM*
O=C(NCCCn1ccnc1)Nc1ccc(Cl)c(Cl)c1 | -21 | -3 | 2.1µM* | -36% | 6% | 12µM*
CCCCNC(=S)NNC(=O)c1sccc1C | -12 | 9 | 74% | -3% | 1% | 35%
O=C(CNC(=O)c1ccccc1F)N/N=C/c1cccs1 | 53* | 30* | -25% | 1% | -8% | 121%
CC(=O)Nc1ccc(SCC(=O)c2ccc(Br)s2)cc1 | 37* | 21* | 57% | -37% | 3% | 37%
COc1cccc(CN(C)S(=O)(=O)c2c(C)noc2C)c1OC | / | / | -4% | / | / | 2%
O=C(c1c(O)c2ccc(Cl)cc2[nH]c1=O)C1CC1 | / | / | / | / | -10% | /
Cc1ccc2oc(-c3ccccc3C(=O)O)cc(=O)c2c1 | -12 | -6 | 191% | -5% | 10% | /
Cc1cc(OCC(O)CN2CCc3ccccc3C2)ccc1Cl (stereo not given) | -3 | -1 | -30% | -1% | -23% | 27%
COc1cc(Cl)c(C)cc1NC(=O)CCN1C(=O)NC(C)(C)C1=O | / | / | 46% | / | / | -2%
CC1(C)CC(/C=C/c2ccccc2)=Nc2ccccc2N1 | 83* | 52* | ? | -32% | -13% | ?
CCCCc1nc2c(c3c1C[C@H](C)OC3)CN(S(=O)(=O)c1ccc(C)cc1)CC2 | / | / | / | / | -2%[12.9 µM] | /
CC(C)NC(=O)CCCOc1ccc(Cl)cc1Cl | 34 | 34* | 10µM* | -50% | -2% | /
COc1cccc2c(=O)c(SC(F)(F)C(F)C(F)(F)F)c(C)[nH]c12 (stereo not given) | 52* | 33 | 3.7µM* | 0% | -1% | 6.6µM*
COc1ccc(S(=O)(=O)N2CCN(CCOc3ccc(Br)cc3)CC2)cc1OC | / | / | ? | / | / | 8.3µM*
CCOc1cc(S(=O)(=O)N2CCCC2)ccc1Cl | -10 | -4 | 12µM* | -56% | 2% | /
COC(=O)c1[nH]c2ccc(Cl)cc2c1NC(=O)Oc1ccccc1 | 56* | 40* | 275% | -54% | -4% | 133%
CCSC1=N/C(=C\c2ccc(OC)cc2)C(=O)N1 | 46* | 28* | -7% | 5% | -28% | 52%
CCOc1ccc(-c2c(C(=O)N/N=C/c3ccc(C)s3)nnn2-c2nonc2N)cc1 | -1 | 7 | ? | 5% | -7% | -23%
Cc1cc(C)n2cc(CSc3ccc(Cl)cc3)nc2n1 | 49* | 27* | -4% | 3% | -3% | 30%
CC(=O)Oc1ccc(C23CC4CC(CC(C4)C2)C3)cc1C(=O)O | 37* | -3 | 9% | -7% | -3% | 3%
CCOC(=O)C1=C(CSc2nc3c(cc2C#N)CCC3)OC(N)=C(C#N)C1c1ccccc1 (stereo not given) | -7 | 13 | 217% | -4% | ? | -3%
SMILES | Shiga toxin inh | CHX counter | Pf growth 96h | NS1 inh | Giardia FBPA inh | Pf growth 48h
Cc1nc(C)c(C(=O)N/N=C/c2cc(Br)ccc2O)s1 | -10 | -2 | 5.2µM* | -2% | 20% | 2.3µM*
COCc1cnc(C)nc1N | 2 | 8 | 10% | / | 5% | 14%
CCn1ccnc1CNCc1cn(-c2cc(C)ccc2C)nc1-c1ccccc1 | -30 | -2 | ? | -3% | -9% | ?
COc1ccc(C=O)cc1Cn1c(C)cc(C)c(C#N)c1=O | -22 | -4 | 2% | / | 2% | 3%
CCN(CC)CCNC(=O)CCc1c(C)nc2c(c(C)nn2-c2ccc(C)cc2)c1C | -14 | -8 | ? | 2% | 7% | ?
O=C(Nc1ncccc1O)c1ccc(Oc2ccccc2)cc1 | 71* | 52* | -24% | -100% | 3% | -27%
O=C(N/N=C/c1cccc(F)c1)NC1CCCCC1 | 20 | 19* | 0% | -10% | 2% | 66%
COc1ccc(Oc2ncc3nc(-c4ccccc4)c(=O)n(C4CC4)c3n2)cc1 | / | / | / | / | -18% | /
O=C(NNC(=S)Nc1ccccc1)c1ccc2ncccc2c1 | 56* | 37* | 340% | / | 8% | 267%
CC(=O)Nc1ccc(/C=N/NC(=S)NC(C)C)cc1 | 2 | -3 | -13% | -1% | -13% | ?
CCN1C(=O)[C@H]2[C@@H](c3ccc(-c4ccc(F)cc4)cc3)N[C@@](CC(C)C)(C(=O)OC)[C@H]2C1=O | / | / | 5.2µM* | / | / | 10µM*
c1cc(CSc2ncnc3nc[nH]c23)ccn1 | / | / | / | -3% | / | /
CCC(=O)Nc1cccc(-c2nc3ccc(C)cc3o2)c1 | 125* | 52* | -16% | -111% | 3% | 159%
Cc1ccc(-n2nc3c(=O)n(CCCC(=O)NCCc4ccccc4)nc(C)c3c2C)cc1 | 10 | 10 | ? | 22% | / | ?
NS(=O)(=O)c1ccc(CCNC(=O)c2cnc(Cl)c(Cl)c2)cc1 | -17 | 0 | 0% | 5% | 7% | 3%
CN(c1cccnc1)c1ncnc2[nH]ncc12 | 2 | -1 | 8% | 9% | 3% | -2%
COC(=O)C1=C(C)NC(=O)/C1=C\c1cc(C)n(-c2c(C)cccc2C)c1C | -10 | -2 | 2.6µM* | -59% | ? | /
CCC(C)(C)n1nnnc1C(C(C)C)N(Cc1ccco1)Cc1cc2cc3c(cc2[nH]c1=O)OCO3 (stereo not given) | -14 | -1 | ? | -4% | -6% | ?
Cn1cc(C(=O)NS(=O)(=O)Nc2ccc(Br)cn2)c2ccccc21 | 22* | 26* | 35% | -2% | 8% | 0%
O=C(NC(=S)Nc1ccc(N2CCCCC2)cc1)c1cccs1 | 79* | 52* | ? | -1% | -5% | ?
Cc1ccc(NC(=O)COc2ccccc2C#N)cc1S(=O)(=O)N1CCCCCC1 | / | / | 8.3µM* | / | / | ?
